# In ChEMBL document CHEMBL4513216, “Probing the Open Global Health Chemical Diversity Library for Multistage-Active Starting Points for Next-Generation Antimalarials” (ACS Infect Dis, 2020):
# Out of some 69,000 compounds screened, about 8,600 (12%) showed an effect of 50% or more. The list comes from a sample in which strong results are over-represented; it also holds similar structures and randomly drawn compounds.
# System: Plasmodium berghei
# Experiment: Screen against P. berghei liver stage (PbLuc), transformed with Luciferase, at 10uM
# Type: functional, HepG2
# Conditions: tested at 10 uM
row,Compound,INHIBITION [%]
1,O=C(NS(=O)(=O)c1cc(Cl)ccc1Cl)c1cccc2c1OCCO2,-31.3
2,CCNc1ncc(C(=O)NC2CCOCC2)cn1,1.94
3,CC(C)N(C)S(=O)(=O)NCc1cccnc1N(C)C,55
4,O=C1NCC(C(=O)Nc2ncc(Cc3ccc(F)cc3)s2)N1 (centres undefined),26.5
5,COCC(=O)N1CC[C@H]2C[C@H](c3nnc(C4CC4)o3)O[C@@H]2C1,-6.3
6,COc1ccc(-n2cnnc2SCCC#N)cn1,33.4
7,CC(C)c1nc(CN2CCCCC2)cs1,47.9
8,NC(=O)C1CCCN(c2ccc(CNC(=O)c3csnn3)cc2)C1 (centres undefined),44.1
9,CC1CN(S(=O)(=O)c2ccc(C(=O)NCC(F)F)cc2)CCCO1 (centres undefined),49.2
10,COCCN(C)C(=O)c1ccccc1-n1cccn1,63.8
11,CCc1nn(C)c(Cl)c1CN1C[C@H](NC(=O)CCO)[C@@H](C(C)C)C1,14.8
12,COc1cncc(-n2ccnc2-c2ccc(C(=O)O)s2)c1,14.6
13,CCC(=O)N1CCC(c2nc(N3CCOCC3)ncc2S(C)(=O)=O)CC1,36
14,C=C(C)CN(CC)C(=O)c1cc(F)ccc1N1CCN(C)CC1,19.8
15,O=C1CCN(C(=O)CCc2ccc(Cl)cc2Cl)CCN1,4.97
16,COc1cccc2ccn(CC(=O)NCCC(C)C)c12,9.04
17,O=C(NCCc1cc2nc(-c3ccncc3)ccn2n1)C1CCOCC1,17.14
18,Cc1oc(-c2ccsc2)nc1CN1CCCC(c2ccnn2C)C1 (centres undefined),66.3
19,CCS(=O)(=O)CC(=O)NC(C)c1ccc(OCCC(C)C)cc1 (centres undefined),15.4
20,COc1cccc2c1N(CC(=O)Nc1ccc(Br)cn1)CCC2,66.7
21,CCC(C)C(=O)NCc1c(C)nn(C)c1N1CCCN(C)CC1 (centres undefined),-1.32
22,Cc1cnn(CC2CCCN2C(=O)CCc2c(C)nn(C)c2C)c1 (centres undefined),0.825

row,Compound,INHIBITION [%]
1,O=c1cc(Cn2ccnc2)nc2n1CCCN(Cc1ccncc1)C2,-32
2,Cc1noc([C@@H]2C[C@H]3CN(Cc4ccc5c(c4)OCO5)C[C@H]3O2)n1,42.1
3,c1nc(N2CCOCC2)ncc1-c1cncn1CCCN1CCCCC1,26.585
4,Cc1c(C(=O)NCCC(=O)N2CCCC2)cccc1-c1ccccn1,71.4
5,CS(=O)(=O)N1CC2(CCN(C3CCCCC3)CC2)Cc2ccccc21,32.5
6,CSc1cccc(CN2CCn3nc(CNC(C)=O)cc3C2)c1,8.38
7,Cc1ncnc(NCC(C)N(C)c2ccccc2)c1C (centres undefined),68.6
8,CSc1ccc(C(C(=O)O)N2CCC(CO)CC2)cc1 (centres undefined),53.9
9,CN(CCCc1nccn1C)c1nccc(-c2cc(C(=O)O)ccn2)n1,14
10,CCC(NC(=O)CC1CCN(CC)CC1)c1cn2cccnc2n1 (centres undefined),-15.3
11,Cc1ccnc(C2(C)CCCN2C(=O)c2cnccn2)n1 (centres undefined),6.32
12,CCCN1CCCC2(CCN(Cc3cncn3C3CCCCC3)C2)C1=O (centres undefined),-21.5
13,Cc1cc(C)cc(NS(=O)(=O)c2cc3c(c(C(=O)O)c2)OCCO3)c1,57.2
14,O=C(O)[C@@H]1CN(C(=O)CSCC2CC2)C[C@H]1c1ccncc1,-8.7
15,CN(CCOc1ccc(Cl)cc1)Cc1ccc(S(=O)(=O)N(C)C)o1,51
16,Cc1cc(N2CCC(C(=O)NC3CC3)CC2)nc(-c2ccncc2)n1,-0.219
17,CN(C)CCN(C)S(=O)(=O)CC1CCOCC1,30.2
18,CCCOc1cc(C)ccc1NC(=O)NCCNC(C)=O,1.06
19,CCc1nc(C)c(C(=O)NCCNC(=O)Cc2cccc(F)c2)s1,-27.9
20,CN(C)C(=O)N1C[C@H]2CC[C@@H](C1)N(S(=O)(=O)c1cccnc1)C2,-62.1
21,NC(=O)CC1CCCN(C(=O)NCC2(c3cccs3)CCCC2)C1 (centres undefined),-9.51
22,CN(Cc1cccs1)C1CCC[C@@H]2CN(C(=O)c3cnccn3)C[C@H]12 (some centres undefined),37.9

row,Compound,INHIBITION [%]
1,COCCN1CCC(CN(CC2CCCO2)C(=O)CCC(F)(F)F)CC1 (centres undefined),6.67
2,Clc1ccc(CN2CCOC[C@H](Oc3cccnc3)C2)cc1,-11.1
3,CCNc1ccnc(N2CCN(Cc3ncccc3C)CC2)n1,51.3
4,Cc1ccsc1C(=O)N1CCCn2nnc(Cn3cccn3)c2C1,60.3
5,CC(C)CN1CCCC1c1ccc(C(=O)Nc2cc[nH]n2)s1 (centres undefined),22.3
6,Cc1ccccc1C1(CNC(=O)NC(C)c2nncn2C)CC1 (centres undefined),40.2
7,O=C(O)c1ccc(=O)n(CC(c2ccc(F)cc2)N2CCCCCC2)c1 (centres undefined),14.65
8,CC(C)c1nc(CN(C)C(=O)c2cn3ccsc3n2)cs1,50.5
9,CNC(=O)[C@@H]1C[C@H]2CN(Cc3ccc(C)s3)C[C@H]2N1C(C)=O,34.6
10,COc1ccc(-c2nccn2CC(O)CN2CCCC2)c(F)c1 (centres undefined),61.5
11,COCC(=O)NC(Cc1cc(N(C)C)nc(C2CC2)n1)c1ccccc1 (centres undefined),51.4
12,CCS(=O)(=O)N1CCOC2(CCCN(c3ccc(C)nn3)C2)C1 (centres undefined),5.65
13,CC1CN(C)CCN1C(=O)c1cccn1Cc1cccnc1 (centres undefined),17.9
14,Cc1oc(C(C)C)cc1C(=O)N1C[C@@H]2CC[C@H]1CN(C(=O)N(C)C)C2,-14.3
15,CCCc1nc(N2CCCN(c3ncccn3)CC2)c2cnn(C)c2n1,30.9
16,COCc1cnc2n1CCN(C(=O)C1=CCCC1)C2C (centres undefined),-56.3
17,Cc1cc(C)c2[nH]c(C(=O)NCCN3CCNC3=O)c(C)c2c1,-16.3
18,Cc1ncc(CC(=O)N2CCC3(CCC(=O)N(CCO)C3)CC2)c(=O)[nH]1,46.1
19,C=Cn1ncc(CN2C[C@@H]3CCCN3C[C@@H]2CCSC)c1C,30.8
20,CCc1nn(-c2cc(Oc3ccccc3)nc(C)n2)c(N)c1C#N,31.8
21,O=C(c1ccco1)N1C2CCC(O)(CC2)C1CN1CCOCC1 (centres undefined),17.7
22,CCN(CC)C(=O)c1ccc(CNc2ncc(C#N)cc2Cl)cc1,-22.8

row,Compound,INHIBITION [%]
1,O=C([C@H]1C[C@@H]2CCN(c3cccc(F)c3)C[C@H]2O1)N1CCCCO1,23.3
2,CO[C@H]1CN(S(=O)(=O)c2ccc(F)cc2)C[C@@]12CCCO2,-23.4
3,Cc1cc(C(=O)N2CCCCC2c2nc(C)cs2)[nH]n1 (centres undefined),35.7
4,Cc1ncc(-c2ccccn2)c(CCNC(=O)CCC2CCCO2)n1 (centres undefined),28.5
5,Cc1nn(-c2ccccc2)c2c1c(C(F)F)cc(=O)n2CC(=O)O,36.35
6,CC(C(=O)N1CCCN(c2ccc(C#N)cc2)CC1)n1cccn1 (centres undefined),10
7,Cc1ccc(CN(CCN(C)C)Cc2ncc[nH]2)s1,17.6
8,Cc1occc(=O)c1OCc1noc(C(=O)NCC2CC2)n1,33.5
9,O=C(CC1CCCC1)N1C[C@H](Oc2cccnc2)[C@H]2OCCC[C@H]21,-24.5
10,CCCNC(=O)CNc1cc(C#N)ccc1OCC,60.5
11,O=C(CN1CCOC(c2ccc(Cl)c(Cl)c2)C1)NCc1ccco1 (centres undefined),21.5
12,CCOC(=O)N1CCN(c2nc(N)c3ccccc3n2)CC1,-90.8
13,O=C(COc1ccccc1)N1CCCC1c1ccc[nH]1 (centres undefined),-23.3
14,Cn1ccc2cc(CC3COCCN(C(=O)c4ccccn4)C3)ccc21 (centres undefined),20.055
15,O=C1COc2ccc(Br)cc2CN1CC1CC1,0.0996
16,COc1cc(C)nc(N2CCN(C(=O)COC3CCCC3)CC2)n1,26.36
17,Cc1ccc(Cn2nc(C)c3c(C(=O)O)c(Cl)c(C)nc32)cc1,3.52
18,COC(=O)c1cc2c(=O)n(C3CCCC3)ccc2nc1C,46.1
19,CN(C)CCN(Cc1ccc(Cl)cc1)C(=O)c1cnccn1,68.3
20,O=C(NCCNc1ccccn1)N1CCC(O)CC1,7.585
21,Cc1nccn1CCN(C)C(=O)C1CCCN(C2CCOCC2)C1 (centres undefined),34.1
22,Cc1ccc(C(CNC(=O)c2cc(CC(C)C)nn2C)N(C)C)cc1 (centres undefined),-28.8

row,Compound,INHIBITION [%]
1,c1csc(CN2CCC3(COCCN(CC4CC4)C3)C2)n1 (centres undefined),-23.3
2,O=C(c1ccnnc1)N1CCC2(CC1)CN(c1ccccn1)CCO2,33.4
3,O=C1CC(C(=O)NCCN2CCOC2=O)c2cc(F)ccc2N1 (centres undefined),36.4
4,Cc1cc(NC(=O)CCNC(C)(C)c2nc(C)c(C)s2)no1,53.8
5,O=C(c1cncc(NCC2COc3ccccc3C2)n1)N1CCCCC1 (centres undefined),0.348
6,CNC(=O)c1c(C)cccc1NCc1nnc(C2CC2)o1,24.3
7,Cc1ccc(NC(=O)Cn2ccc3c(=O)n(C)ccc32)cc1F,11.9
8,CCc1cc(CNC(=O)N(C2CC2)C(C)c2ccco2)on1 (centres undefined),3.3
9,O=C(CCOc1ccccc1F)N1CCCC(n2cncn2)C1 (centres undefined),36.065
10,Cc1cc(C)cc(OCCN(C)Cc2ccc(S(=O)(=O)N(C)C)o2)c1,7.39
11,CCc1nccn1C1CCCN(C(=O)c2ccc3c(c2)nnn3C)C1 (centres undefined),12.7
12,O=C(c1ccccc1-n1cccn1)N1CCC(Nc2cccnn2)CC1,-92.9
13,CC(=O)NCCNC(=O)c1ccc(C)c(-n2cccc2)c1,10.7
14,O=C1CC(c2ccncc2)C2(CCN(CCc3ccccc3)CC2)N1 (centres undefined),90.8
15,CC(C)n1nc(CN(C)C)c2c1CN(CC1CC1)CC2,20.1
16,O=C(Nc1ccc2c(c1)C(=O)NC2)c1ccc(S(=O)(=O)C(F)(F)F)cc1,55
17,O=c1cc2c(nn1CN1CCC(c3ccccc3)CC1)CCC2,33.6
18,COC(=O)CN1CCC(C(F)(F)F)CC1,-8.9
19,O=C(O)c1c(-c2cncnc2)ncc2c1CCN(Cc1cccnc1)C2,96.1
20,Cc1ccc2ncnc(N3CCOCC3c3c(C)nn(C)c3C)c2c1 (centres undefined),30
21,Nc1cc(-c2cccs2)nn(CC(=O)N2CCc3ccccc32)c1=O,72.2
